Assay results: article PMC4336329 (PLoS ONE, 2015)
About 14,000 (4.5%) of roughly 310,000 compounds showed an effect of 50% or more. The effect is printed as a negative number. What follows is part of a selection rich in strong results, with near analogues and random picks from the rest.

Target: human ether-à-go-go-related gene (hERG) potassium channel (human, UniProt Q12809)
Assay: primary screen, population patch clamp on CHO cells stably expressing hERG; higher = less effect of the substance
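Further: peak tail current of the secondary pulse compared with the same well before compound.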

human ether-à-go-go-related gene (hERG) potassium channel, sequence (Q12809 whole entry, looked up): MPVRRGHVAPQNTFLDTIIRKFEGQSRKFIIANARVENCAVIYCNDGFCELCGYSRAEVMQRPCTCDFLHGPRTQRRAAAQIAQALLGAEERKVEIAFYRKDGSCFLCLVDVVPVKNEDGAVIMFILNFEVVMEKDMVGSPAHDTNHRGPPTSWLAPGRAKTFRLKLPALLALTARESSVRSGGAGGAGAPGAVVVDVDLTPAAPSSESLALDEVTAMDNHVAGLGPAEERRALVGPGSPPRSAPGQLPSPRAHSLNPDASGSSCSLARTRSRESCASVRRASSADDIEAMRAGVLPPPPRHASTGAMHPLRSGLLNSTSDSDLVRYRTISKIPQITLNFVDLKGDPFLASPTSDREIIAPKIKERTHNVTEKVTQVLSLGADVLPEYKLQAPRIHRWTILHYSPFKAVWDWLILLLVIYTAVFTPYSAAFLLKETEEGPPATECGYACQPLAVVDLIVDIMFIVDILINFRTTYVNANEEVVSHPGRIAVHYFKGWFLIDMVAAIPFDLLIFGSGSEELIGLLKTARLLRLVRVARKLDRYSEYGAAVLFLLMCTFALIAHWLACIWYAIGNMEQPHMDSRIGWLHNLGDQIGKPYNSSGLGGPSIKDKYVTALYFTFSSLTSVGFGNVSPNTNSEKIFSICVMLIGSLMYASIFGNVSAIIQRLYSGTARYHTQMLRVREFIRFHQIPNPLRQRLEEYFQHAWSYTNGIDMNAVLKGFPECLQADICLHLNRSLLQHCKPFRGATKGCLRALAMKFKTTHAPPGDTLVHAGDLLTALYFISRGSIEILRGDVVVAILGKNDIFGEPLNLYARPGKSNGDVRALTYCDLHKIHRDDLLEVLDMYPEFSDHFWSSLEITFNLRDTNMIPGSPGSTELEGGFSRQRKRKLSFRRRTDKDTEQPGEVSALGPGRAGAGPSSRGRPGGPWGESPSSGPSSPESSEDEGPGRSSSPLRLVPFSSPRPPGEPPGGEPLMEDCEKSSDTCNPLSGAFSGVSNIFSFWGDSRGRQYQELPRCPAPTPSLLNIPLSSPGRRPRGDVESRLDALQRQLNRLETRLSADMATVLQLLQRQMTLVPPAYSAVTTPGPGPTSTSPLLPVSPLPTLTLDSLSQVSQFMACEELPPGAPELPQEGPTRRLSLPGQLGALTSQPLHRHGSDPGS

First: COC(=O)c1ccc(CNC(=O)COC(=O)Cc2ccsc2)cc1
Second: COc1cc(NC(=O)COc2cccc(C)c2C)ccc1NC(=O)c1ccco1
The “hERG current change (%, negative = inhibition) at 10uM” value of the first is lower: -6.64% for the first, 13% for the second.

Compared with `Cc1cccc(CN2CCC(n3nccc3NC(=O)CCCc3ccccc3)CC2)n1`, `CSc1ccc(CN2CCC(n3nccc3NC(=O)CCCc3ccccc3)CC2)cc1` is lower in “hERG current change (%, negative = inhibition) at 10uM” value: -20.2% for the first, -82.5% for the second.

Compared with `C=C(C)CCC(C)N1CCC(n2nccc2NC(=O)CCCc2ccccc2)CC1` (centres unmarked), `CSCC(C)N1CCC(n2nccc2NC(=O)CCCc2ccccc2)CC1` (centres unmarked) is higher in “hERG current change (%, negative = inhibition) at 10uM” value: -74.2% for the first, -47.5% for the second.

First: COCC(C)N1CCC(n2nccc2NC(=O)CCCc2ccccc2)CC1 (centres unmarked)
Second: CCn1nnnc1SCC(=O)N1CCN(c2ccccc2)CC1
The “hERG current change (%, negative = inhibition) at 10uM” value of the first is lower: -15.2% for the first, -10.4% for the second.

First: COc1ccc(C(=O)Nc2nnc(S(=O)(=O)N3CCCCCC3)s2)cc1OC
Second: Cc1cc(Cl)c(S(=O)(=O)N2CCCCCC2)cc1OCC(=O)NC1CCCCC1
The “hERG current change (%, negative = inhibition) at 10uM” value of the first is higher: -0.855% for the first, -18.6% for the second.

Compared with `O=C(Nc1ccc(N2CCOCC2)cc1)c1cccc(S(=O)(=O)N2CCCC2)c1`, `Cc1cc(Cl)c(S(=O)(=O)N2CCN(c3ccccn3)CC2)cc1OCC(=O)NC1CCCCC1` is lower in “hERG current change (%, negative = inhibition) at 10uM” value: 1.96% for the first, -56.9% for the second.

First: CC(=O)c1cccc(OCc2cc(C(=O)N(C)C(C)c3ccccn3)no2)c1 (centres unmarked)
Second: Cc1cc(Cl)c(S(=O)(=O)Nc2ccccn2)cc1OCC(N)=O
The “hERG current change (%, negative = inhibition) at 10uM” value of the first is higher: -4.32% for the first, -71.8% for the second.

Compared with `CC(NC(=O)/C=C/c1cnc2ccccc2n1)C12CC3CC(CC(C3)C1)C2` (centres unmarked), `Cc1cc(Cl)c(S(=O)(=O)N2CCN(c3ccccn3)CC2)cc1OCC(N)=O` is higher in “hERG current change (%, negative = inhibition) at 10uM” value: -10.1% for the first, 17.6% for the second.

Going from `Cc1cc(Cl)c(S(=O)(=O)NCc2cccnc2)cc1OCC(N)=O` to `Cc1cc(Cl)c(S(=O)(=O)NCc2cccnc2)cc1OCC(=O)NC1CCCCC1`, the “hERG current change (%, negative = inhibition) at 10uM” value falls from 10.1% to -53.2%.

Going from `Cc1ccccc1NS(=O)(=O)c1cc(OCC(N)=O)c(C)cc1Cl` to `Cc1cc(Cl)c(S(=O)(=O)Nc2ccc(Cl)cn2)cc1OCC(N)=O`, the “hERG current change (%, negative = inhibition) at 10uM” value falls from 5.68% to -2.03%.

First: Cc1cc(Cl)c(S(=O)(=O)NC2CCCC2)cc1OCC(=O)NC1CCCCC1
Second: CCNC(=O)c1c(NC(=O)c2cc(-c3cc(C)ccc3O)n[nH]2)sc2c1CCCC2
The “hERG current change (%, negative = inhibition) at 10uM” value of the first is lower: -7.18% for the first, 30.5% for the second.

For `Br.CC1CCN(Cc2nnnn2-c2cccc([N+](=O)[O-])c2)CC1`, the “hERG current change (%, negative = inhibition) at 10uM” value was -10.8%.
